This passage reports outcome and AC50 results from PubChem BioAssay (EPA / NIEHS).

Calls of active or inactive are those of the source. How the source made its calls: active means hit-call score of the fitted dose curve at least 0.9, where 1 is the maximum; inactive means score below 0.9.

The nature of the experiment: ATG_TCF_b_cat_CIS: Attagene CIS-FACTORIAL HepG2 Assay for human T-Cell-Factor with beta-catenin (TCF/b-cat) (AID 2282965). The note with it: HepG2 TCF/beta-catenin cis-reporter transcription, actives raise or lower the signal. How it is done:
ATG_CIS is a cell-based, multiplexed-readout assay that uses HepG2, a human liver cell line, with measurements taken at 24 hours after chemical dosing in a 24-well plate.ATG_TCF_b_cat_CIS is one of 52 assay component(s) measured or calculated from the ATG_CIS assay. It is designed to make measurements of mRNA induction, a form of inducible reporter, as detected with fluorescence intensity signals by Reverse transcription polymerase chain reaction (RT-PCR) and Capillary electrophoresis technology.Data from the assay component ATG_TCF_b_cat_CIS was analyzed into 1 assay endpoint. This assay endpoint, ATG_TCF_b_cat_CIS, was analyzed with bidirectional fitting relative to DMSO as the negative control and baseline of activity. Using a type of inducible reporter, measures of mRNA for gain or loss-of-signal activity can be used to understand the reporter gene at the transcription factor-level as they relate to the gene TCF7 and TCF7L2 and LEF1 and TCF7L1. Furthermore, this assay endpoint can be referred to as a primary readout, because this assay has produced multiple assay endpoints where this one serves a reporter gene function. To generalize the intended target to other relatable targets, this assay endpoint is annotated to the dna binding intended target family, where the subfamily is HMG box protein.
Human liver HepG2 cells are transiently transfected with multiple reporter transcription units (MRTUs) in 6-well plates using FuGene 6 reagent (Roche; 3 ml FuGene/1 mg DNA). The MRTU constructs are regulated by a cis-regulating element (promoter). […] A major difference between the CIS and TRANS system is that in CIS activities of endogenous TFs are measured, whereas the TRANS assay evaluates changes in activities of exogenous, chimeric NR-Gal4 proteins. […] At the end of 24 hour incubation, total RNA was isolated using TriZol reagent (Invitrogen). The isolated RNA is then reverse-transcribed using oligo(dT) primer and Mo-MLV reverse transcriptase (Invitrogen) with DNAse I (Ambion) treatment for 30 min. The one-tenth of the produced cDNA was amplified by PCR using Taq DNA polymerase (Invitrogen) and two reporter sequence-specific primers. The PCR products were fluorescently labeled by primer extension with 6-arboxyfluorescein (6-FAM) 5'-labeled reporter sequence-specific primer (2 min at 95 C, 20 s at 68 C and 10 min at 72 C) and these products were digested with 5U of HpaI (New England Biolabs) for 2h at 37 C. The fragments were purified using Qiaquick PCR columns (Qiagen), analyzed on an ABI 3130xL genetic analyzer (Applied Biosystems) with peak positions identified by using a set of X-rhodamine (ROX)-labeled MapMarker1000 molecular weight standards (BioVentures). The raw capillary electrophoresis data was processed using Attagraph software (Attagene).
On to `CC(C)c1ccc2cc(C(C)C)ccc2c1`, for which the molecule was classed as inactive.
Take `CC=C1CC2C=CC1C2` (stereo not given): the result was inactive.
Regarding `CCN(CCO)c1cccc(C)c1`, the molecule was classed as inactive.
For the molecule `CC(C)=CCC/C(C)=C\C#N`, the call was inactive.
For the molecule `O=C(Oc1ccccc1)c1ccc2ccccc2c1O`, the molecule was called inactive.
On the same count and under the same terms, next, `C=C(C)[C@@H]1CCC2=CCC[C@@H](C)[C@]2(C)C1`: “inactive”.
Usually AC50 stands for the concentration at which the activity in the assay is half-maximal. As to `Nc1ncn([C@@H]2O[C@H](CO)[C@@H](O)[C@H]2O)c(=O)n1`, the AC50 was 0.975 µM (active).
For the molecule `Cc1cc(C)c(C)c(C)c1`, the result was inactive.
With `O=C1CCCCCCCCCCCCCCCO1`, the outcome was inactive.
On the same count and under the same terms, next, `CCCCCCCCCCCCCCCC(=O)OCC`: “inactive”.
Take `CC(C)CCCC(C)CC=O` (stereo not given): the molecule was classed as inactive.
`C=C[Si](OC(C)=O)(OC(C)=O)OC(C)=O`: the result was inactive.
As to `CC(=O)OCCC1CCCCC1`, the molecule was called inactive.
Take `CC(C)c1ccc2c(C(C)C)cc(C(C)C)c(S(=O)(=O)O)c2c1`: the call was inactive.
Regarding `c1ccc(-c2ccccn2)nc1`, the result was inactive.
`CCc1ccc2c(c1)C(=O)c1ccccc1C2=O`: the molecule was classed as inactive.
For the molecule `C#CC1(O)CC[C@H]2[C@@H]3CCC4=CCCC[C@@H]4[C@H]3CC[C@@]21C` (stereo not given in full), the AC50 is 33.4 µM (active).
Regarding `Nc1cccc(C(F)(F)F)c1`, the molecule was classed as inactive.
Turning to `Cc1cccc(N(C)C(=S)Oc2ccc3ccccc3c2)c1`, the result was inactive.
With `C=CCOc1c(Br)cc(Br)cc1Br`, the result was inactive.
For the molecule `O=S(=O)(O)c1cc(S(=O)(=O)O)c2ccc3c(S(=O)(=O)O)cc(S(=O)(=O)O)c4ccc1c2c43`, the molecule was called inactive.
Take `CC(C)(C)c1n[nH]c(=O)n(N)c1=O`: the molecule was called inactive.
For the molecule `Cc1c(C)c([N+](=O)[O-])c(C(C)(C)C)c([N+](=O)[O-])c1C`, the result was inactive.
Regarding `[Cl][Nd]([Cl])[Cl]`, the outcome was inactive.
For `COc1ccc([C@@H]2CC(=O)c3c(O)cc(O[C@@H]4O[C@H](CO[C@@H]5O[C@@H](C)[C@H](O)[C@@H](O)[C@H]5O)[C@@H](O)[C@H](O)[C@H]4O)cc3O2)cc1OC`, the call was inactive.
For `CC(=O)OCc1ccco1`, the call was inactive.
In the case of `C=CC(=O)OCCOC(=O)C=C`, the AC50 was 26.7 µM (active).
Take `CCOCC(=O)O`: the molecule was called inactive.
As to `CCCCCCCCCCc1ccccc1`, the molecule was classed as inactive.
As for `CCCCCC/C=C\CCCCCCCC(=O)O`, the molecule was classed as inactive.
As to `O=C(c1ccccc1)C1CCC1`, the outcome was inactive.
Regarding `CCN(Cc1cccc(S(=O)(=O)O)c1)c1ccc(C(=C2C=CC(=[N+](CC)Cc3cccc(S(=O)(=O)[O-])c3)C=C2)c2ccccc2)cc1`, the call was inactive.
For `CC(=O)[C@H]1[C@H](C#N)C[C@H]2[C@@H]3CC=C4C[C@@H](O)CC[C@]4(C)[C@H]3CC[C@@]21C`, the molecule was classed as inactive.
As for `C[Si](C)O[Si](C)(C)O[Si](C)(C)O[Si](C)C`, the call was inactive.
On the same count and under the same terms, next, `Cc1cccc(C(=O)O)c1`: “inactive”; `CC1(C)S[C@@H]2[C@H](NC(=O)COc3ccccc3)C(=O)N2[C@H]1C(=O)O`: “inactive”.
As to `COC(=O)c1sccc1S(N)(=O)=O`, the call was inactive.
As for `C=C[C@](C)(O)CC[C@@H]1[C@@]2(C)CCCC(C)(C)[C@@H]2CC[C@@]1(C)O`, the outcome was inactive.
Still for that read-out and setting: as for `CC1=Nc2ccc3ccccc3c2C1(C)C`, the entry is “inactive”.
Take `NCCCN1CCN(CCCN)CC1`: the call was inactive.
